Data on eight compounds can be found in PubChem BioAssay (Tox21).

Values without a mark were called inactive. Records with an inconclusive call do not appear. Calls of active or inactive are those of the source. Unless noted, the call rests on the fitted dose curve; in most records, active means well fitted curve in the direction sought with a large enough effect in the repeat runs; inconclusive means weak or mixed curves; inactive means no such curve, though single readings can be large; an effect the other way counts as inactive or inconclusive.

In assay [1] the target is Progesterone receptor (Homo sapiens) (UniProt P06401). In words: qHTS assay to identify small molecule agonists of the progesterone receptor (PR) signaling pathway (AID 1346784; calls by dose curve; further: nearly all actives have a fitted effect of over 30% in size). In a few lines:
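Using charcoal-stripped serum (2%) to limit endogenous steroids, PR-UAS-bla HEK 293T cells received compounds for 16 hr at 37C after 6 hr plating; beta-lactamase FRET fluorescence was recorded following 2 hr substrate loading at room temperature.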
(In general: qHTS replaces the single test concentration by a dilution series.)

The target is the same in assay [2]. In words: qHTS assay to identify small molecule antagonists of the progesterone receptor (PR) signaling pathway (AID 1346795; active means well fitted inhibition curve with a large enough effect in the signal ratio in the repeat runs, not every such curve was filed as active; the % refers to the signal ratio). In a few lines: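 Inhibition of R5020-induced (1 nM final) beta-lactamase reporter signal in PR-UAS-bla HEK293T cells was scored by FRET fluorescence after overnight (16 hr) compound treatment.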
The nature of assay [3]: qHTS assay to identify small molecule antagonists of the progesterone receptor (PR) signaling pathway - cell viability counter screen (AID 1346798). Further: series mostly up to about 92 µM; nearly all actives have a fitted effect of over 50% in size. A digest of the protocol:
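ATP content as viability readout: CellTiter-Glo luminescence, 30 min room temperature, in PR-UAS-bla HEK293T cells after 16 hr compound/R5020 treatment at 37C and 5% CO2.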

Assay [4] can be described thus: qHTS assay to identify small molecule agonists of the progesterone receptor (PR) signaling pathway - cell viability counter screen (AID 1346799; calls by dose curve; further: nearly all actives have a fitted effect of over 45% in size). A digest of the protocol:
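Cytotoxicity in PR-bla HEK293T cells: 16 h compound, 37C; CellTiter-Glo added post-FRET read; luminescence after 30 min RT.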

Assay [5] can be described thus: qHTS assay to identify small molecule antagonists of the TGF-beta/Smad signaling pathway - cell viability counter screen (AID 1346824). Further: nearly all actives have a fitted effect of over 50% in size. In a few lines:
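SBE-bla HEK 293T cells, incubated overnight, then compound plus 0.25 ng/mL TGF-beta1 (stock added) for 5 hr at 37 C. Viability was read in the same wells by CellTiter-Glo luminescence after 30 min at room temperature.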

A short description of assay [6]: qHTS assay to identify small molecule agonists of the TGF-beta/Smad signaling pathway - cell viability counter screen (AID 1346829). Further: top concentration of the series differs between compounds; nearly all actives have a fitted effect of over 45% in size. In a few lines:
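SBE-bla HEK 293T cells plated overnight, compound exposure 5 hr at 37 C. Viability read in the same wells by CellTiter-Glo luminescence after 30 min at room temperature, following the beta-lactamase read.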

Assay [7] in a line: qHTS assay to identify small molecule agonists of the TGF-beta/Smad signaling pathway (AID 1346859; active means well fitted activation curve with a large enough effect in the signal ratio in the repeat runs, not every such curve was filed as active; the % refers to the signal ratio; further: series mostly up to about 77 µM). A digest of the protocol:
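Stable Smad binding element-beta-lactamase HEK 293T cells; 5 hr compound exposure at 37 C under 5% CO2; 2 hr room-temperature substrate step; fluorescence excited at 405 nm, collected at 460 nm and 530 nm.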

Assay [8] deals with Thyrotropin-releasing hormone receptor (Homo sapiens) (UniProt P34981). Put plainly: qHTS assay to identify small molecule antagonists of the thyrotropin-releasing hormone receptor (TRHR) signaling pathway (AID 1346877; active means well fitted inhibition curve with a large enough effect in the repeat runs, not every such curve was filed as active; further: series mostly up to about 51 µM). A digest of the protocol: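 TRHR-expressing HEK293 cells loaded with calcium dye for 2 h at 37 C; compounds pre-incubated 5 min at room temperature before TRH challenge at 1 nM final. Intracellular calcium fluorescence read kinetically for 3 min; 15 concentrations in triplicate.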

A short description of assay [9]: Human pregnane X receptor (PXR) small molecule agonists, qHTS cell viability counter screen (AID 1346977). Further: nearly all actives have a fitted effect of over 50% in size. Further: potency means the concentration at half of the fitted maximal effect. In a few lines:
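Readout is CellTiter-Fluor fluorescence from PXR-Luc HepG2 cells. Plated cells rested 5hr, then were treated with compounds for 24hr at 37C and 5% CO2, with reagent present during the last hour.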

The nature of assay [10]: Caspase-3/7 induction in HepG2 cells by small molecules, qHTS assay (AID 1346978). Further: nearly all actives have a fitted effect of over 15% in size. In a few lines:
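Wild-type HepG2 cells, 2,000/well, settled 5 hr at 37 C and 5% CO2, then compound-treated for 17 hr; caspase-3/7 activity read by luminescent Caspase-Glo 3/7 after 30 min at room temperature.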

Assay [11] is described as follows: Caspase-3/7 induction in CHO-K1 cells by small molecules, qHTS cell viability counter screen (AID 1346979). Further: nearly all actives have a fitted effect of over 35% in size. Further: potency means the concentration at half of the fitted maximal effect. A digest of the protocol:
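To flag cytotoxic compounds, treated CHO-K1 wild-type cells were given CellTiter-Fluor at 16hr and read fluorescently after 1hr at 37C; the caspase-3/7 luminescence was measured in these same wells.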

Assay [12] is described as follows: Caspase-3/7 induction in CHO-K1 cells by small molecules, qHTS assay (AID 1346980). Further: nearly all actives have a fitted effect of over 15% in size. A digest of the protocol: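 Wild-type CHO-K1 cells exposed to compounds for 17hr at 37 C, 5% CO2. Caspase-3/7 activity then measured by Caspase-Glo 3/7 luminescence after 30min at room temperature.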
A short description of assay [13]: Caspase-3/7 induction in HepG2 cells by small molecules, qHTS cell viability counter screen (AID 1346981). Further: series mostly up to about 92 µM; nearly all actives have a fitted effect of over 30% in size. A digest of the protocol:
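Wild-type HepG2 cells, 2,000/well, settled 5 hr at 37 C, 5% CO2 before compound addition. Viability read by CellTiter-Fluor fluorescence, reagent added after 16 hr compound exposure, then 1 hr at 37C, in the same wells as the caspase read.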

Assay [14] has as its target Nuclear receptor subfamily 1 group I member 2 (Homo sapiens) (UniProt O75469). In words: Human pregnane X receptor (PXR) small molecule agonists, qHTS assay (AID 1346982). Further: nearly all actives have a fitted effect of over 35% in size. Further: potency means the concentration at half of the fitted maximal effect. A digest of the protocol: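 PXR-Luc HepG2 reporter cells (CYP3A4-driven luciferase) in 5% charcoal-stripped FBS medium, plated 5 h before compound addition, then treated 24 h at 37C. Luciferase read by ONE-Glo luminescence after 30 min at room temperature.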

The target of assay [15] is Cytochrome P450 2D6 (Homo sapiens) (UniProt P10635). In words: Cytochrome P450 Family 2 Subfamily D Member 6 (CYP2D6) small molecule antagonists: luciferase reporter qHTS assay (AID 1671196). Further: nearly all actives have a fitted effect of over 50% in size. Further: potency means the concentration at half of the fitted maximal effect. On activity change, negative = inhibition: series mostly up to about 120 µM. A digest of the protocol:
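Cell-free P450-Glo system: CYP2D6 with proluciferin substrate was pre-incubated with compound for 10 min, then reacted with NADPH regeneration for 1 h at room temperature. Luciferin product was detected after 20 min, and data were reported as relative luminescence units.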

For assay [16], the target named is Cytochrome P450 2C19 (Homo sapiens) (UniProt P33261). In words: Cytochrome P450 Family 2 Subfamily C Member 19 (CYP2C19) small molecule antagonists: luciferase reporter qHTS assay (AID 1671197). Further: nearly all actives have a fitted effect of over 65% in size. Further: potency means the concentration at half of the fitted maximal effect. On activity change, negative = inhibition: series mostly up to about 120 µM. A digest of the protocol: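 P450-Glo CYP2C19 system: enzyme-substrate mix with compound 10 min at room temperature, then NADPH regeneration solution, 1 h at 37C. Proluciferin-to-luciferin conversion detected by luminescence after 20 min with detection reagent; ketoconazole as positive control.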
Background: In a reporter assay the amount or activity of a reporter protein is the signal.

The target of assay [17] is Thyrotropin-releasing hormone receptor (Homo sapiens) (UniProt P34981). Put plainly: qHTS assay to identify small molecule agonists of the thyrotropin-releasing hormone receptor (TRHR) signaling pathway (AID 1346891; calls by dose curve; further: series mostly up to about 58 µM). A digest of the protocol: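 In 1536-format, 1500 TRHR-Hek293 cells per well grew 18 h, took up calcium dye for 2 h at 37 °C, received compound, and were read kinetically; 15-point titrations, triplicates.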

In assay [18] the target is Nuclear receptor subfamily 1 group I member 2 (Rattus norvegicus) (UniProt Q9R1A7). In words: Rat pregnane X receptor (rPXR) activation by small molecules, qHTS assay (AID 1346983). Further: nearly all actives have a fitted effect of over 20% in size. As to conditions: rPXR luciferase reporter cells, One-Glo luminescence, 24 h; max activation: stronger effect = higher value. In a few lines: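 Cell-based rPXR activation assay: rPXR cells, 2,000 per well, rested 5hr at 37 C, then exposed to compounds in DMSO for 24 hr at 37 C. Luciferase activity read by One-Glo luminescence after 30 min at room temperature.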

In assay [19] the target is Nuclear receptor subfamily 1 group I member 2 (Homo sapiens) (UniProt O75469). Put plainly: CYP3A4 induction through human pregnane X receptor (PXR) by small molecules, qHTS assay (AID 1346984). Further: nearly all actives have a fitted effect of over 40% in size. A digest of the protocol:
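DPX-2 HepG2 cells carrying a PXR response element and CYP3A4-promoter luciferase construct, treated with compounds 24 hr at 37C. Then P450-Glo CYP3A4 Luciferin-IPA substrate (3uM final) for 3 hr at 37C, One-Glo added, luminescence read.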

The target is the same in assay [20]. In words: Human pregnane X receptor (PXR) activation by small molecules, qHTS assay (AID 1346985). Further: nearly all actives have a fitted effect of over 40% in size. A digest of the protocol: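 DPX-2 cells (HepG2 co-transfected with a PXR response element and a CYP3A4-promoter luciferase construct) were seeded at 2,000 per well, rested 5 hr at 37C, then exposed to DMSO-dissolved compounds for 24 hr. Activation was read as luciferase luminescence.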
On the % scale 0 is the no-effect control and ±100 the full control effect.

Thyrotropin-releasing hormone receptor (Homo sapiens), sequence (P34981 whole entry, looked up): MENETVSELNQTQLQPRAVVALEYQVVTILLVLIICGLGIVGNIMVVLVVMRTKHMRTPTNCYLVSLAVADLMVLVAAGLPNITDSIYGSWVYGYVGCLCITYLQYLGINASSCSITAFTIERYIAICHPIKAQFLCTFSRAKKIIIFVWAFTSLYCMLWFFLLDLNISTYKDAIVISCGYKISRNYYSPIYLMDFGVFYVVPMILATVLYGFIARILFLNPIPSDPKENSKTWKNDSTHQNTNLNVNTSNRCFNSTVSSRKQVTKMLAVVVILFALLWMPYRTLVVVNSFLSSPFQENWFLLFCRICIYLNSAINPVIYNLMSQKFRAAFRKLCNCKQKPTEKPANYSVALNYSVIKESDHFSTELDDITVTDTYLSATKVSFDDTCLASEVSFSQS
Cytochrome P450 2D6 (Homo sapiens), sequence (P10635 whole entry, looked up): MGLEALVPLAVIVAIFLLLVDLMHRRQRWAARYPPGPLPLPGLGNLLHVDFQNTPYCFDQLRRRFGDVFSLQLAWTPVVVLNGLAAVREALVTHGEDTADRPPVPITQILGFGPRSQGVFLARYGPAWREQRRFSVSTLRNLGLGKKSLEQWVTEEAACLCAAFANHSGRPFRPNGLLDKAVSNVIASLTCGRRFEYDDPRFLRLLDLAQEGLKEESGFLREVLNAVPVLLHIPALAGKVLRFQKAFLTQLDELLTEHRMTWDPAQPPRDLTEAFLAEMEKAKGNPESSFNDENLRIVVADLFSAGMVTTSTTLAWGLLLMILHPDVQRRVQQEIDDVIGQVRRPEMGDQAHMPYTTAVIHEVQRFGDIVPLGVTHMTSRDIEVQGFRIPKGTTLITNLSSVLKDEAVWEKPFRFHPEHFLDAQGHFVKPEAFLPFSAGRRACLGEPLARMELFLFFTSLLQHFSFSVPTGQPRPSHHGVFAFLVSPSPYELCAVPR
Nuclear receptor subfamily 1 group I member 2 (Homo sapiens), sequence (O75469 whole entry, looked up): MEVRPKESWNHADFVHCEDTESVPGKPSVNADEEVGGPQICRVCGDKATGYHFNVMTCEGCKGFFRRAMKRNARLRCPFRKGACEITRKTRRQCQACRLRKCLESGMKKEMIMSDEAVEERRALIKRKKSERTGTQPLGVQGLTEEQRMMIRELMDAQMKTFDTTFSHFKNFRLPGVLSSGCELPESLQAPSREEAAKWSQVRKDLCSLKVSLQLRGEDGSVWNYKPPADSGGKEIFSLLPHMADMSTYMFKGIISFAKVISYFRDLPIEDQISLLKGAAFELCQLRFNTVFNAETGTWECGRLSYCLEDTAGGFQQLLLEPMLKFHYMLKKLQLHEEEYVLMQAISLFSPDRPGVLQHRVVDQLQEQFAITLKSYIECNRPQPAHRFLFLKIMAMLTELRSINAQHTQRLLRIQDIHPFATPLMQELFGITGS
Cytochrome P450 2C19 (Homo sapiens), sequence (P33261 whole entry, looked up): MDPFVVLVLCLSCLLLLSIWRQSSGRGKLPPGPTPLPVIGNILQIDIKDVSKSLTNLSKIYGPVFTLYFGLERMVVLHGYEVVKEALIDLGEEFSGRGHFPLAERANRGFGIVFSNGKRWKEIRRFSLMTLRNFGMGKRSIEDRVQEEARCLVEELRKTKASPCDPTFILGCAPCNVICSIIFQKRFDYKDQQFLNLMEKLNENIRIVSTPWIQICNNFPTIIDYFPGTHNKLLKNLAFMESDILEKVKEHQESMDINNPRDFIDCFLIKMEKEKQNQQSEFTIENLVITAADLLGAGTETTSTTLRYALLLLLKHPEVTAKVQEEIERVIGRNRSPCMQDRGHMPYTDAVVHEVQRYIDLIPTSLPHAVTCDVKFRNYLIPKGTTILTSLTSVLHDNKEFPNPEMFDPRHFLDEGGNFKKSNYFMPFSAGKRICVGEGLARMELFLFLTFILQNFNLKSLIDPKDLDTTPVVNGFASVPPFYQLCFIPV
Progesterone receptor (Homo sapiens), sequence (P06401 whole entry, looked up): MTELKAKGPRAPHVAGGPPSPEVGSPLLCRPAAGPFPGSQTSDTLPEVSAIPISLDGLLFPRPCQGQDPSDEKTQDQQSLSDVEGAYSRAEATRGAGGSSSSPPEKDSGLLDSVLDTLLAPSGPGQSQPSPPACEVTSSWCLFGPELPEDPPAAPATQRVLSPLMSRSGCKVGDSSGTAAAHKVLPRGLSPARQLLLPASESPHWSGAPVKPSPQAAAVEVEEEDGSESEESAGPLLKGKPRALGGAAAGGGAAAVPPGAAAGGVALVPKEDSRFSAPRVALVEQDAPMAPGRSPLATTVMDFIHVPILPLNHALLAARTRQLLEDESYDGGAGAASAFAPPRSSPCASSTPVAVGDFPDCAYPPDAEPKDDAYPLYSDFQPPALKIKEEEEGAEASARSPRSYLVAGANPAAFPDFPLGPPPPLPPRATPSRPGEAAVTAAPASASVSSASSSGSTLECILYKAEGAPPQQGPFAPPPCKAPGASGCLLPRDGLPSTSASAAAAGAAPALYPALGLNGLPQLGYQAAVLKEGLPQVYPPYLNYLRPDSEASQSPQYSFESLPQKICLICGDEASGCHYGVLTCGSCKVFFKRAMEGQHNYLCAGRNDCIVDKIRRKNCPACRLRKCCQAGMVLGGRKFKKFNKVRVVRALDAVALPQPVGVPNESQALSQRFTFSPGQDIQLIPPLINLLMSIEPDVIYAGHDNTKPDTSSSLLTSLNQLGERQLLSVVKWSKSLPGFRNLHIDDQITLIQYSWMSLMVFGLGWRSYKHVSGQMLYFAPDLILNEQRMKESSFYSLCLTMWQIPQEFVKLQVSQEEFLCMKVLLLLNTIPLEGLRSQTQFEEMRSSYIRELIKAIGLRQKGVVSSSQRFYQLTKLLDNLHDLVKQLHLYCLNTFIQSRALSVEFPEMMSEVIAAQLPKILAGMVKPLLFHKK
Nuclear receptor subfamily 1 group I member 2 (Rattus norvegicus), sequence (Q9R1A7 whole entry, looked up): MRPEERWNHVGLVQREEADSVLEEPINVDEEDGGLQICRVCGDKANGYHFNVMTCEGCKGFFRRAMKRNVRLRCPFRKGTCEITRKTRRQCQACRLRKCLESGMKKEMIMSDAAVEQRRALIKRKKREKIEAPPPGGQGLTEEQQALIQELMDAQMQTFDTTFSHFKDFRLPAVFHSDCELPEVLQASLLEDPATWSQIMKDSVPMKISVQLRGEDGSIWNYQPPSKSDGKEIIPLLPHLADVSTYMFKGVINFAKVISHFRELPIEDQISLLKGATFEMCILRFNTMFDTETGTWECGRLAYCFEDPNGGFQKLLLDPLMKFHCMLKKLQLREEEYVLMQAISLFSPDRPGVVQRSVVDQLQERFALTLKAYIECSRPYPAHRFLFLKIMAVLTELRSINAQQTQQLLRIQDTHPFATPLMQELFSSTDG

As to `CCCCN(C)C`, the result in [1] was inactive. Also, the Potency entry in assay [2], in assay [3], in assay [4], in [5], in assay [6] and in [7] was “inactive” in each case. The Potency result in assay [8], in assay [9], in assay [10], in [11], in [12] and in assay [13] was “inactive” in each case. Besides, the Potency result in [14] and in assay [15] was “inactive” each time.

Consider `Cc1cncc(C)c1`, for which, in assay [1], the compound was called inactive. For the same compound, the Potency entry in assay [2], in assay [3], in assay [4], in [5], in [6] and in assay [7] was “inactive” each time. The Potency result in assay [8], in assay [9], in [10], in assay [11], in assay [12] and in [14] was “inactive” in each case. Besides, the Potency entry in [15] and in [16] was “inactive” throughout.

`Brc1ccccn1`: the outcome in assay [1] was inactive. In addition, the Potency result in assay [2], in assay [3], in [4], in [5], in assay [6] and in assay [7] was “inactive” throughout. In addition, the Potency entry in [17], in assay [9], in assay [10], in assay [11], in assay [12] and in assay [13] was “inactive” in each case. The Potency result in assay [14], in [15] and in assay [16] was “inactive” throughout.

Regarding `CO[C@H]1C=CO[C@@]2(C)Oc3c(C)c(O)c4c(O)c(cc(O)c4c3C2=O)NC(=O)/C(C)=C\C=C/[C@H](C)[C@H](O)[C@@H](C)[C@@H](O)[C@@H](C)[C@H](OC(C)=O)[C@@H]1C`, the result in [1] was inactive. Besides, the Potency result in assay [2], in assay [3], in assay [4], in [5], in [6] and in assay [7] was “inactive” in each case. The Potency entry in assay [17], in assay [10], in [12], in assay [19] and in assay [20] was “inactive” throughout. Moreover, the Potency is 48.9 µM (active) in assay [9]; 19.5 µM (active) in [11]; 7.75 µM (active) in [14]; 35.8 µM (active) in assay [15]; 20.2 µM (active) in [16]. In addition, in assay [18], the max activation was -1.49%.

For the compound `CCCSS/C(CCO)=C(\C)N(C=O)Cc1cnc(C)nc1N`, the outcome in [1] was inactive. The Potency result in assay [2], in [3], in [4], in assay [5], in [6] and in [7] was “inactive” each time. Besides, the Potency result in assay [8], in assay [17], in assay [10], in [13], in assay [19] and in assay [20] was “inactive” in each case. In addition, the Potency result in assay [16] is “inactive”. The max activation in assay [18] is 9.56%. Moreover, the Potency in assay [15] is 34.7 µM (active).

As to `O=C=NCc1cccc(CN=C=O)c1`, the activation was -0.779% [at 19 µM] in assay [1], 3.26% [at 15.8 µM] in [7], -0.119% [at 11.8 µM] in assay [17] and 2.53% [at 19 µM] in assay [14]. Moreover, the values for the activity change, negative = inhibition in [2] and in assay [15] were 0.417% [at 18.9 µM] and -24.5% [at 23.6 µM], respectively. Also, the activity change, negative = cytotoxicity was -11.8% [at 18.9 µM] in assay [3]; -1.39% [at 19 µM] in assay [4]; -12.3% [at 15.8 µM] in [6]; 4.21% [at 19 µM] in assay [9]; 0.691% [at 19 µM] in [11]; 9.74% [at 19 µM] in [13]. Also, the viability change, negative = cytotoxic in assay [5] is -4.21% [at 15.8 µM]. Moreover, the caspase activation in [10] is -0.106% [at 19 µM]. Moreover, the caspase-3/7 activation in [12] was -0.138% [at 19 µM].

On to `O=C1OC(=O)c2cccc3cccc1c23`, for which the result in assay [1] was inactive. For the same compound, the Potency entry in assay [2], in assay [3], in [4], in assay [5], in assay [6] and in [7] was “inactive” each time. Moreover, the Potency result in assay [8], in assay [9], in assay [10], in [11], in assay [13] and in assay [15] was “inactive” in each case. The Potency result in assay [16] was “inactive”. Further, the Potency in assay [14] is 19.5 µM (active).

In the case of `CCCCCCCC(=O)OCC`, the result in assay [1] was inactive. Also, the Potency result in [2], in assay [3], in assay [4], in assay [5], in [6] and in assay [7] was “inactive” in each case. In addition, the Potency entry in assay [17], in [9], in assay [10], in [11], in [12] and in assay [14] was “inactive” each time. Further, the Potency entry in assay [15] and in [16] was “inactive” in each case.
